Inconclusive results are not listed. Calls of active or inactive are those of the source. How the source made its calls, unless noted: active means hit-call score of the fitted dose curve at least 0.9, where 1 is the maximum; inactive means score below 0.9.

Our source for the outcome and AC50 values is PubChem BioAssay (EPA / NIEHS).

In assay [1] the target is Paired box protein Pax-6 (Homo sapiens) (UniProt P26367). Put plainly: ATG_Pax6_CIS: Attagene CIS-FACTORIAL HepG2 Assay for human Paired Box 6 (PAX6) (AID 2282956). The note with it: HepG2 CIS-FACTORIAL PAX6 reporter transcription, RNA readout; actives raise or lower the signal. An outline of the steps:
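Transient MRTU transfection of HepG2 → compound exposure 24 h → TriZol RNA, oligo(dT) RT → PCR, 6-FAM primer extension, HpaI cut → capillary electrophoresis; activity fitted both directions against DMSO.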

Assay [2] in a line: ATG_PXRE_CIS: Attagene CIS-FACTORIAL HepG2 Assay for human Pregnane X Receptor Element (PXRE) (AID 2282957). As to conditions: HepG2 Attagene CIS-FACTORIAL PXRE reporter, mRNA; actives raise or lower the signal. An outline of the steps:
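Cells: HepG2, transiently transfected reporter units under cis promoter control. Exposure: 24 h. Detection: reporter mRNA via RT-PCR/CE fluorescence; bidirectional fitting, DMSO-referenced.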

Assay [3] in a line: ATG_PPRE_CIS: Attagene CIS-FACTORIAL HepG2 Assay for human Peroxisome Proliferator-activated Response Element (PPRE) (AID 2282958). As to conditions: HepG2 PPRE cis-element reporter, Attagene transcription factor profiling; actives raise or lower the signal. An outline of the steps:
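Transcript-level reporter induction in transfected HepG2 cells after 24 h chemical exposure, quantified by fluorescence from RT-PCR products separated by capillary electrophoresis.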

A short description of assay [4]: ATG_RORE_CIS: Attagene CIS-FACTORIAL HepG2 Assay for human RAR-related Orphan Receptor Element (RORE) (AID 2282959). The note with it: HepG2 Attagene cis-factorial RORE reporter, mRNA; actives raise or lower the signal. An outline of the steps: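 Multiplexed reporter assay measuring mRNA induction from a cis promoter element in transiently transfected HepG2 cells after 24 h treatment. Detection via RT-PCR and capillary electrophoresis fluorescence; DMSO serves as baseline.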

Assay [5] is described as follows: ATG_Sox_CIS: Attagene CIS-FACTORIAL HepG2 Assay for human SRY-box transcription factor (SOX) (AID 2282960). The note with it: HepG2 Attagene cis-factorial SOX reporter, mRNA; actives raise or lower the signal. An outline of the steps: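 Cells were transfected with reporter constructs under cis-regulatory promoters, then exposed to chemicals for 24 h. Reporter transcripts were quantified by fluorescence after RT-PCR and capillary electrophoresis; activity was fitted in both directions against DMSO.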

Assay [6] deals with Transcription factor Sp1 (Homo sapiens) (UniProt P08047). Put plainly: ATG_Sp1_CIS: Attagene CIS-FACTORIAL HepG2 Assay for human Specificity Protein 1 (Sp1) (AID 2282961). As to conditions: HepG2 Sp1 cis-reporter transcription, actives raise or lower the signal. An outline of the steps:
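Measures mRNA induction of an Sp1-linked reporter in HepG2 cells 24 h post-dosing. Multiplexed reporters read by RT-PCR and capillary electrophoresis; DMSO serves as negative control and baseline.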

Assay [7] is described as follows: ATG_SREBP_CIS: Attagene CIS-FACTORIAL HepG2 Assay for human Sterol Regulatory Element Binding (SREBP) (AID 2282962). As to conditions: HepG2 Attagene cis-factorial SREBP reporter, mRNA; actives raise or lower the signal. An outline of the steps:
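Transfected HepG2 (cis-regulated reporter library, endogenous TFs) → compound 24 h → total RNA → oligo(dT) RT → reporter-specific PCR → FAM primer extension, HpaI cut → CE fluorescence. Fit bidirectional vs DMSO.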

For assay [8], the target named is Signal transducer and activator of transcription 3 (Homo sapiens) (UniProt P40763). The experiment in a line: ATG_STAT3_CIS: Attagene CIS-FACTORIAL HepG2 Assay for human Signal Transducer and Activator of Transcription 3 (STAT3) (AID 2282963). The note with it: HepG2, Attagene cis-factorial STAT3 reporter transcription; actives raise or lower the signal. An outline of the steps: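 After a 24 h compound incubation, total RNA from MRTU-transfected HepG2 cells was converted to cDNA and reporter sequences PCR-amplified, labelled and profiled by capillary electrophoresis. Gain and loss of signal were referenced to DMSO.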

Assay [9] is described as follows: ATG_TA_CIS: Attagene CIS-FACTORIAL HepG2 Assay for human TA Basal Promoter (AID 2282964). The note with it: HepG2 Attagene CIS-factorial TA basal promoter reporter; actives raise or lower the signal. An outline of the steps: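 Cis-factorial format in HepG2: reporters report endogenous factors, not chimeric Gal4 fusions. After 24 h treatment, reporter transcripts were measured by RT-PCR-capillary electrophoresis fluorescence, analysed bidirectionally versus DMSO.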

Assay [10] can be described thus: ATG_TCF_b_cat_CIS: Attagene CIS-FACTORIAL HepG2 Assay for human T-Cell-Factor with beta-catenin (TCF/b-cat) (AID 2282965). The note with it: HepG2 TCF/beta-catenin cis-reporter transcription, actives raise or lower the signal. An outline of the steps:
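Endogenous transcription factor activity is captured through cis-promoter reporter constructs transiently introduced into human HepG2 liver cells. Induced reporter mRNA is measured after 24 h and fitted bidirectionally relative to DMSO.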

Assay [11] can be described thus: ATG_TAL_CIS: Attagene CIS-FACTORIAL HepG2 Assay for human TAL Basal Promoter (AID 2282966).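 Further: background control endpoint measuring basal TAL promoter reporter mRNA not a specific factor.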 As to conditions: HepG2 Attagene cis-factorial TAL promoter reporter; actives raise or lower the signal. An outline of the steps: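 RT-PCR plus capillary electrophoresis quantifies reporter mRNA induction in transiently transfected HepG2 cells after 24 h chemical treatment. DMSO serves as negative control and baseline for bidirectional fitting.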

Assay [12] is described as follows: ATG_TGFb_CIS: Attagene CIS-FACTORIAL HepG2 Assay for human Transforming Growth Factor (TGF) (AID 2282967). As to conditions: HepG2 Attagene CIS TGFb reporter, mRNA transcription; actives raise or lower the signal. An outline of the steps: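 Multiplexed cis-reporter HepG2 system, 24 h treatment; mRNA induction read by fluorescence after RT-PCR and CE; DMSO negative control, bidirectional curve fitting.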

The nature of assay [13]: ATG_VDRE_CIS: Attagene CIS-FACTORIAL HepG2 Assay for human Vitamin D Receptor Element (VDRE) (AID 2282968). As to conditions: HepG2 VDRE cis-reporter transcription, actives raise or lower the signal. An outline of the steps:
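In transiently transfected HepG2 liver cells, gain or loss of reporter mRNA after 24 h exposure is scored relative to DMSO, using fluorescence detection by capillary electrophoresis of RT-PCR products.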

Assay [14] addresses Nuclear receptor subfamily 1 group I member 3 (Homo sapiens) (UniProt Q14994). Put plainly: ATG_CAR_TRANS: Attagene TRANS-FACTORIAL HepG2 Assay for human Constitutive Androstane Receptor (CAR) (AID 2282969; active means hit-call score of the fitted dose curve at least 0.9, where 1 is the maximum;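 further: activators raise reporter mRNA above DMSO so AC50 marks induction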). The note with it: HepG2 Attagene TRANS-FACTORIAL CAR reporter. An outline of the steps: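 Readout is reporter mRNA induction, quantified by fluorescent primer extension and capillary electrophoresis after RT-PCR. Cells were HepG2 transiently carrying chimeric NR-Gal4 constructs with GAL4-UAS reporters, treated for 24 h; activity scored upward from DMSO.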

Assay [15] deals with Estrogen receptor (Homo sapiens) (UniProt P03372). The experiment in a line: ATG_ERa_TRANS: Attagene TRANS-FACTORIAL HepG2 Assay for human Estrogen Receptor alpha (ERa) (AID 2282970; active means hit-call score of the fitted dose curve at least 0.9, where 1 is the maximum). The note with it: HepG2 Attagene TRANS ERa GAL4 reporter, mRNA. An outline of the steps:
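Cells: HepG2, transiently transfected. Construct: GAL4-UAS reporter units regulated by exogenous NR-Gal4 chimeras. Time: 24 h. Detection: reporter mRNA by RT-PCR, capillary electrophoresis, fluorescence. Baseline: DMSO, upward fitting.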

Assay [16] has as its target X-box-binding protein 1 (Homo sapiens) (UniProt P17861). Put plainly: ATG_Xbp1_CIS: Attagene CIS-FACTORIAL HepG2 Assay for human X-box Binding Protein 1 (XBP1) (AID 2282972). The note with it: HepG2 XBP1 cis-element reporter, Attagene multiplex; actives raise or lower the signal. An outline of the steps: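 HepG2, transient MRTU transfection (cis-promoter driven), 24 h compound exposure. Total RNA → oligo(dT) RT → PCR → 6-FAM labeling → HpaI cut → CE. Bidirectional fit vs DMSO.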

Assay [17] in a line: ATG_M_19_TRANS: Attagene TRANS-FACTORIAL HepG2 Assay for M19 Transcription Factor (Internal Marker) (AID 2282974; active means hit-call score of the fitted dose curve at least 0.9, where 1 is the maximum). The note with it: HepG2 Attagene TRANS-FACTORIAL M19 internal marker reporter. An outline of the steps: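 After transfection of HepG2 with GAL4-UAS-driven reporter constructs, cells are dosed for 24 h. Total RNA is reverse-transcribed, reporter sequences PCR-amplified and labelled, then HpaI-digested and sized by capillary electrophoresis.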

The nature of assay [18]: ATG_GAL4_TRANS: Attagene TRANS-FACTORIAL HepG2 Assay for GAL4 (Internal Marker) (AID 2282976; active means hit-call score of the fitted dose curve at least 0.9, where 1 is the maximum). As to conditions: HepG2 Attagene TRANS GAL4 internal marker reporter. An outline of the steps:
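In transfected human HepG2 liver cells dosed 24 h, GAL4 reporter mRNA serves as a baseline marker. Detection by RT-PCR with fluorescent capillary electrophoresis, activity fitted upward relative to DMSO.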

In assay [19] the target is Steroid hormone receptor ERR1 (Homo sapiens) (UniProt P11474). Put plainly: ATG_ERRa_TRANS: Attagene TRANS-FACTORIAL HepG2 Assay for human Estrogen-Related Receptor alpha (ERRa) (AID 2282971; active means hit-call score of the fitted dose curve at least 0.9, where 1 is the maximum). As to conditions: HepG2 Attagene TRANS reporter, ERRa transactivation. An outline of the steps:
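Reporter transcripts from ERRa-Gal4 chimera activity measured in transiently transfected human HepG2 cells 24 hours after dosing, using RT-PCR with 6-FAM primer extension, HpaI digestion and capillary electrophoresis; DMSO is baseline.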

Assay [20] deals with Estrogen-related receptor gamma (Homo sapiens) (UniProt P62508). The experiment in a line: ATG_ERRg_TRANS: Attagene TRANS-FACTORIAL HepG2 Assay for human Estrogen-Related Receptor gamma (ERRg) (AID 2282977; active means hit-call score of the fitted dose curve at least 0.9, where 1 is the maximum;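 further: hits increase reporter signal over DMSO so potencies reflect activators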). As to conditions: HepG2 Attagene TRANS reporter, ERRg transactivation. An outline of the steps:
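Transient HepG2 transfectants, 24 h compound exposure, GAL4-UAS reporter mRNA by RT-PCR/6-FAM labelling/capillary electrophoresis; positive direction vs DMSO.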

Chain of Transcription factor Sp1 (Homo sapiens) (P08047 whole entry, looked up): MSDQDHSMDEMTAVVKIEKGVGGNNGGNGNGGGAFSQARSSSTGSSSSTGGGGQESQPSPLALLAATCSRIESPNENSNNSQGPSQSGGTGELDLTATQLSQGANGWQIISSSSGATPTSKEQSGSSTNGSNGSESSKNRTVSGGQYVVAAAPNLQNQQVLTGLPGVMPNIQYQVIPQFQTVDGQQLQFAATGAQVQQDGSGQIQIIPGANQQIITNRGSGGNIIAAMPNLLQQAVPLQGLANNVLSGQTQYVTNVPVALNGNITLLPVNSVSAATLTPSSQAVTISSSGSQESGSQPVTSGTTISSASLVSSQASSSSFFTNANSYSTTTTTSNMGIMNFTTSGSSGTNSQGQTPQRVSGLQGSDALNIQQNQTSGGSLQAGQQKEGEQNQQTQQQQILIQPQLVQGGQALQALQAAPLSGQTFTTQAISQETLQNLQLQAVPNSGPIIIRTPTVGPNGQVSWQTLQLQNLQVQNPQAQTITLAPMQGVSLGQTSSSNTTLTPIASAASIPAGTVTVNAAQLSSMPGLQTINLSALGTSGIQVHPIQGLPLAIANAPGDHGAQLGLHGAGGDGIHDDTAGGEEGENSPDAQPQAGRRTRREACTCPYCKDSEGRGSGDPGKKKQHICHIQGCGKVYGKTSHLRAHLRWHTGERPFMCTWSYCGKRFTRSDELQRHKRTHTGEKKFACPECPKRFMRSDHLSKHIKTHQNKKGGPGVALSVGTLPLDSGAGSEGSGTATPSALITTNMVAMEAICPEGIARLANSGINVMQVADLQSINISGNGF
Chain of X-box-binding protein 1 (Homo sapiens) (P17861 whole entry, looked up): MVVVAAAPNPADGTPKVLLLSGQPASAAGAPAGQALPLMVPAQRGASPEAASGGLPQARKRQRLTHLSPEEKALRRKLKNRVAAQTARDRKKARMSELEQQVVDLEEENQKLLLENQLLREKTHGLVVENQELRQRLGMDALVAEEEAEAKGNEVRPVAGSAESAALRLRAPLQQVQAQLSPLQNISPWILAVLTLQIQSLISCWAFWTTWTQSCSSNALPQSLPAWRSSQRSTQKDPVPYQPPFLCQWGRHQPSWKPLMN
Chain of Signal transducer and activator of transcription 3 (Homo sapiens) (P40763 whole entry, looked up): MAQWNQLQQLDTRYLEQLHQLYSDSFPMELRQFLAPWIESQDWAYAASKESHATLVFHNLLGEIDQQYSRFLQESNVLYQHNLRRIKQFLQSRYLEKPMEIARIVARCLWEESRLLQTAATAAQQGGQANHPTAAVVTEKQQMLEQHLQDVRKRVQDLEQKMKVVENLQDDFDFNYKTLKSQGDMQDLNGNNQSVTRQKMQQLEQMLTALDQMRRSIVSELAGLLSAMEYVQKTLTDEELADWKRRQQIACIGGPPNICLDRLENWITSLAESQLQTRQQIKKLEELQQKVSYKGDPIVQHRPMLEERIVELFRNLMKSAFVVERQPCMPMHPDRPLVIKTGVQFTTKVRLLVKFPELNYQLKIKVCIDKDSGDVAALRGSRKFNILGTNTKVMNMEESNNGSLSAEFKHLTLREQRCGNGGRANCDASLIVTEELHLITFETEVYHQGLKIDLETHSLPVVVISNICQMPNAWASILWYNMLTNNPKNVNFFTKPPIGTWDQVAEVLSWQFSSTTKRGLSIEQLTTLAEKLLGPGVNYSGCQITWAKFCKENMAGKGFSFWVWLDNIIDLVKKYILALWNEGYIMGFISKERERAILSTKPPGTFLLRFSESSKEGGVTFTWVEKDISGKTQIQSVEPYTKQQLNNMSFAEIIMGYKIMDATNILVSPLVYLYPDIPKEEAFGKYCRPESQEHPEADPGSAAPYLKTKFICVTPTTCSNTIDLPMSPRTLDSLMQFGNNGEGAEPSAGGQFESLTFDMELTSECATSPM
Chain of Paired box protein Pax-6 (Homo sapiens) (P26367 whole entry, looked up): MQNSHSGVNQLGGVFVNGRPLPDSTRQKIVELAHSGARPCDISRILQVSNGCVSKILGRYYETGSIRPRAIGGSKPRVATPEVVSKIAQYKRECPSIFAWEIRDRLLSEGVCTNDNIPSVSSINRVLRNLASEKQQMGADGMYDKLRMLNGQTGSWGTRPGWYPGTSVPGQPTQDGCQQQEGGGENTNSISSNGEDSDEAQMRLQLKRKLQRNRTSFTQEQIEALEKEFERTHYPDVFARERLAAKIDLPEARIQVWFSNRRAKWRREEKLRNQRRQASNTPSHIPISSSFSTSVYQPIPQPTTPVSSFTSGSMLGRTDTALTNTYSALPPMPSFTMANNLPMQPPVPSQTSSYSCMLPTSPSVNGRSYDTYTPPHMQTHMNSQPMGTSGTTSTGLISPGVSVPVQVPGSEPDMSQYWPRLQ
Chain of Nuclear receptor subfamily 1 group I member 3 (Homo sapiens) (Q14994 whole entry, looked up, the tested form may be a part): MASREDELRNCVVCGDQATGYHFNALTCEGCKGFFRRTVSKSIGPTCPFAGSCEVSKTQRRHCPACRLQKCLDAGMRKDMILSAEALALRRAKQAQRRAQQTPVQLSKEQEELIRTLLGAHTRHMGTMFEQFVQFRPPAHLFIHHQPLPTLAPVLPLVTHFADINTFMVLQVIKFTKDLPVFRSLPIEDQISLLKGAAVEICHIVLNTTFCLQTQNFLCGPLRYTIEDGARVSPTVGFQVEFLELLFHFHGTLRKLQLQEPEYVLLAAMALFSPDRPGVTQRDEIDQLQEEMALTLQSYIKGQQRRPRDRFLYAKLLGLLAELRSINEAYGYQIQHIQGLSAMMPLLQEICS
Chain of Estrogen receptor (Homo sapiens) (P03372 whole entry, looked up, the tested form may be a part): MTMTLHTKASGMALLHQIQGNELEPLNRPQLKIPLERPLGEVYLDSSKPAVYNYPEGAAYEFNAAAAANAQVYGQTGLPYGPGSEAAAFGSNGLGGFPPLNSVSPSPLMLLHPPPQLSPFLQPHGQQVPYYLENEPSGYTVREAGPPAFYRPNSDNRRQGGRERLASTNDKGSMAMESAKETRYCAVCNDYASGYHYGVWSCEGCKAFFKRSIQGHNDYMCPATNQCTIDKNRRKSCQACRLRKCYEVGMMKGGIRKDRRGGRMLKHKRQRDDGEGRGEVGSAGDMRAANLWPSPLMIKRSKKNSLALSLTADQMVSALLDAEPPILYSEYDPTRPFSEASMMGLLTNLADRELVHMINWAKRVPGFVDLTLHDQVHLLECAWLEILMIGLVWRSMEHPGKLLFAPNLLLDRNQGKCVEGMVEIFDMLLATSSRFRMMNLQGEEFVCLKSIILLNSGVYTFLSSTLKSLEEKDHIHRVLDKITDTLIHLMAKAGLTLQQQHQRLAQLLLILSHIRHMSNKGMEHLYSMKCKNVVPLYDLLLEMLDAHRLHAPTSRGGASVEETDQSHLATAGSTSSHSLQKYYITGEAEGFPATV
Chain of Steroid hormone receptor ERR1 (Homo sapiens) (P11474 whole entry, looked up, the tested form may be a part): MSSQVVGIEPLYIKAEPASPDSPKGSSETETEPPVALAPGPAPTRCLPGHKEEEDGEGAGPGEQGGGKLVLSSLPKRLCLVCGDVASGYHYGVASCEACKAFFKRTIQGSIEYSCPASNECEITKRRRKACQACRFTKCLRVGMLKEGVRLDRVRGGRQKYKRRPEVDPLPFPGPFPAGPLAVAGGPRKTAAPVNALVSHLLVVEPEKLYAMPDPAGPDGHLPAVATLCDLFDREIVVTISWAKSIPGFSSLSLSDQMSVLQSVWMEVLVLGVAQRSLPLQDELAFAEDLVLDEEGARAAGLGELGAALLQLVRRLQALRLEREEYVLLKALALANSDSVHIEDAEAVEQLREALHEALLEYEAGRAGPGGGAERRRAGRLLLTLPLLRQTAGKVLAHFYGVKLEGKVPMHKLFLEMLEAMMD
Chain of Estrogen-related receptor gamma (Homo sapiens) (P62508 whole entry, looked up, the tested form may be a part): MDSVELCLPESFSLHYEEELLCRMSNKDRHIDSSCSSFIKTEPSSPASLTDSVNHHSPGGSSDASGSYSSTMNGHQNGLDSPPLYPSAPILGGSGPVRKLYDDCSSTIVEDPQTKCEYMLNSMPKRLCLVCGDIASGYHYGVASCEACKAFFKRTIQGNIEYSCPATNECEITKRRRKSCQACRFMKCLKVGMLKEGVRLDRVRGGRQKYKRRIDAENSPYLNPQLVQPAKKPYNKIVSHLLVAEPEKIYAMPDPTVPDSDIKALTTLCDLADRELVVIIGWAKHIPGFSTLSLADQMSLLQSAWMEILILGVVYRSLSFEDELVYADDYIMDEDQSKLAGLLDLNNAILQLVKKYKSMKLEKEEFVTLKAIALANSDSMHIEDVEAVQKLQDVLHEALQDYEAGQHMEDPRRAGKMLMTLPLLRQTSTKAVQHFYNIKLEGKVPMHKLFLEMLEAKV

Turning to `CC(C)CC(O)Cc1ccccc1` (stereo unspecified), the result in assay [1], in [3], in [4], in assay [5], in [6] and in assay [7] was inactive. Moreover, the outcome in [8], in assay [9], in assay [10], in assay [11], in assay [12] and in assay [13] was inactive. In addition, the compound was called inactive in assay [14], in assay [15], in [16], in assay [17] and in assay [18]. In addition, the AC50 – broadly, the concentration at which the activity in the assay is half-maximal – in [2] is 71.6 µM (active).

As for `CC(C)C1=CC2=CC[C@@H]3[C@](C)(CCC[C@@]3(C)C(=O)O)[C@H]2CC1`, the AC50 was 71.2 µM (active) in assay [1]; 1.33 µM (active) in assay [2]; 43.1 µM (active) in [4]; 169 µM (active) in [5]; 25.9 µM (active) in assay [7]; 89.6 µM (active) in assay [9]. Also, the AC50 in assay [11] is 52.1 µM (active); in assay [12], 0.551 µM (active); in assay [13], 4.54 µM (active); in assay [15], 31.9 µM (active). The result in assay [3], in assay [6], in assay [8], in [10], in assay [14] and in assay [19] was inactive. The call in [16] was inactive.

Take `COc1cc(C)ccc1C(C)C`: the compound was called inactive in assay [1], in assay [2], in [3], in assay [4], in [5] and in assay [6]. Further, the call in assay [7], in [8], in [9], in assay [10], in assay [11] and in [12] was inactive. The call in assay [13], in assay [15], in assay [16], in assay [17], in assay [18] and in assay [20] was inactive.

For the compound `CCOC(=O)CC`, the call in [1], in assay [2], in assay [3], in assay [4], in assay [5] and in assay [6] was inactive. Moreover, the outcome in [7], in [8], in [9], in assay [10], in [11] and in [12] was inactive. Besides, the result in assay [13], in [14], in assay [15] and in assay [16] was inactive.

On to `CC(C)=CCCC(C)C=O` (stereo unspecified), for which the compound was called inactive in [1], in assay [3], in assay [4], in assay [5], in [6] and in assay [7]. The outcome in assay [8], in assay [9], in assay [10], in [11], in assay [12] and in assay [14] was inactive. Besides, the result in assay [15], in assay [16] and in [17] was inactive. Also, the concentration at half-maximal activity (AC50) in assay [2] was 8.29 µM (active); in assay [13], 32 µM (active).

`Cc1cc(C)c(C)cc1C`: the result in assay [1], in [2], in [3], in assay [4], in assay [5] and in assay [6] was inactive. Besides, the outcome in assay [7], in assay [8], in assay [9], in [10], in [11] and in assay [12] was inactive. For the same compound, the result in [13], in assay [15], in assay [16] and in [17] was inactive.

Take `O=C(O)CCCC[C@@H]1SC[C@@H]2NC(=O)N[C@@H]21`: the result in assay [1], in [2], in [3], in assay [4], in assay [5] and in [6] was inactive. Besides, the call in assay [7], in [8], in assay [9], in [10], in assay [11] and in assay [12] was inactive. Also, the compound was classed as inactive in assay [13], in assay [14], in [15], in assay [19], in assay [16] and in assay [17]. Also, the call in [20] was inactive.
